Measurements as given in ChEMBL document CHEMBL2218924, “A broad activity screen in support of a chemogenomic map for kinase signalling research and drug discovery” (Biochem J, 2013).

Key:
[1] = molecular target: T1, Serine/threonine-protein kinase 17A (Homo sapiens) (UniProt Q9UEE5); conditions: at 10 µM
T1 sequence (whole entry): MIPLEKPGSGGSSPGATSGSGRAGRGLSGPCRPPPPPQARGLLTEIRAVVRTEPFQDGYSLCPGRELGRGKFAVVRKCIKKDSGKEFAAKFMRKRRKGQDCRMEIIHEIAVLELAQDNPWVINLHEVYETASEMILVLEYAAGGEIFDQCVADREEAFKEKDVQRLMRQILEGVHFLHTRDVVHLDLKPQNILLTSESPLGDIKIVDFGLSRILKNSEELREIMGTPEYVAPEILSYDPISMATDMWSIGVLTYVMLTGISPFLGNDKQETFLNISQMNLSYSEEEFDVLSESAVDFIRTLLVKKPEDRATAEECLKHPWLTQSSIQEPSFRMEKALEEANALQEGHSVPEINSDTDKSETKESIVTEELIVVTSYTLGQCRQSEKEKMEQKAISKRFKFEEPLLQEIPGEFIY

[2] = molecular target: T2, Dual specificity tyrosine-phosphorylation-regulated kinase 2 (Homo sapiens) (UniProt Q92630); conditions: at 1 µM
T2 sequence (whole entry): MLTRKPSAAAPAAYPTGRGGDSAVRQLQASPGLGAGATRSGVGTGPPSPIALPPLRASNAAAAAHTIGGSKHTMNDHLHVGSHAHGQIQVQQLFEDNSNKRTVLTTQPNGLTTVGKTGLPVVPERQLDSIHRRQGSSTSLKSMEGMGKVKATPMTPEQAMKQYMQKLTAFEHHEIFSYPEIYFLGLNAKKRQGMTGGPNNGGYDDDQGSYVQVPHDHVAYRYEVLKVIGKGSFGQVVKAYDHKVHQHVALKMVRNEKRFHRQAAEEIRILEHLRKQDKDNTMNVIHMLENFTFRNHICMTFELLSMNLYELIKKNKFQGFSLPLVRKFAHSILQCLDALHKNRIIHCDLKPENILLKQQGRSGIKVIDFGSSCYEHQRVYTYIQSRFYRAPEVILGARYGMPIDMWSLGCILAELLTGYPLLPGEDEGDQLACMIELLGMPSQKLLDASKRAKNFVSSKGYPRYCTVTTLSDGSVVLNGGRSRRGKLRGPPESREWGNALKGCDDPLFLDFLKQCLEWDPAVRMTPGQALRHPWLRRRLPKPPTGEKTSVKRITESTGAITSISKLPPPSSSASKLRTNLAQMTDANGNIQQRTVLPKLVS

[3] = molecular target: T2, Dual specificity tyrosine-phosphorylation-regulated kinase 2 (Homo sapiens); conditions: at 10 µM
[4] = molecular target: Epidermal growth factor receptor (Homo sapiens) (UniProt P00533); conditions: at 1 µM
[5] = molecular target: Epidermal growth factor receptor (Homo sapiens) (UniProt P00533); conditions: at 10 µM
[6] = molecular target: T3, Ephrin type-A receptor 1 (Homo sapiens) (UniProt P21709); conditions: at 1 µM
T3 sequence (whole entry): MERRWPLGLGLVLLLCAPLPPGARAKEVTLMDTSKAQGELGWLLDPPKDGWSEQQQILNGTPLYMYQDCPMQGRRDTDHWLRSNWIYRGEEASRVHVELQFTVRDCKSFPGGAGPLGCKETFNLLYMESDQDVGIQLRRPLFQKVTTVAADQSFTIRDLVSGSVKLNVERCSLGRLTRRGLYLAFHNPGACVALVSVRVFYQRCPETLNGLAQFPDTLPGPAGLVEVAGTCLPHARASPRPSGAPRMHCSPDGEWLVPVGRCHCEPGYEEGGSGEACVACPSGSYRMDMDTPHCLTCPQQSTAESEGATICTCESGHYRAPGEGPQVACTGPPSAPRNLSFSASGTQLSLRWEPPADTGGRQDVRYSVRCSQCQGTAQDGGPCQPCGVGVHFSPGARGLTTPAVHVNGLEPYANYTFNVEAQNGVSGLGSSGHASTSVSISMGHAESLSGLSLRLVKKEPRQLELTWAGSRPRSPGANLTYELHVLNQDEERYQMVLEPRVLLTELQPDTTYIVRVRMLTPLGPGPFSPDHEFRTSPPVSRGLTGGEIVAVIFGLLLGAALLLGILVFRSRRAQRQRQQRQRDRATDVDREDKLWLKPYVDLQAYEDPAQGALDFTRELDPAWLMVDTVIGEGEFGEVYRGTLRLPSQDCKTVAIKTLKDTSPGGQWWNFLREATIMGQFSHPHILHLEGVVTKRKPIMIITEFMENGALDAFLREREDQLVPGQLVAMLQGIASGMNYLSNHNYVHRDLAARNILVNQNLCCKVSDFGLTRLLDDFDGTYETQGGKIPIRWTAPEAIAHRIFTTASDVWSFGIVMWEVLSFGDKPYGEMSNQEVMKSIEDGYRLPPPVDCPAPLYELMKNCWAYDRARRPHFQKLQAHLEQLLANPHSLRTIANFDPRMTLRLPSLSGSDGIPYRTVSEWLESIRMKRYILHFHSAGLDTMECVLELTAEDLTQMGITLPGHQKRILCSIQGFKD

[7] = molecular target: T3, Ephrin type-A receptor 1 (Homo sapiens); conditions: at 10 µM
[8] = molecular target: Ephrin type-A receptor 2 (Homo sapiens) (UniProt P29317); conditions: at 1 µM
[9] = molecular target: Ephrin type-A receptor 2 (Homo sapiens) (UniProt P29317); conditions: at 10 µM
[10] = molecular target: T4, Ephrin type-A receptor 3 (Homo sapiens) (UniProt P29320); conditions: at 1 µM
T4 sequence (whole entry): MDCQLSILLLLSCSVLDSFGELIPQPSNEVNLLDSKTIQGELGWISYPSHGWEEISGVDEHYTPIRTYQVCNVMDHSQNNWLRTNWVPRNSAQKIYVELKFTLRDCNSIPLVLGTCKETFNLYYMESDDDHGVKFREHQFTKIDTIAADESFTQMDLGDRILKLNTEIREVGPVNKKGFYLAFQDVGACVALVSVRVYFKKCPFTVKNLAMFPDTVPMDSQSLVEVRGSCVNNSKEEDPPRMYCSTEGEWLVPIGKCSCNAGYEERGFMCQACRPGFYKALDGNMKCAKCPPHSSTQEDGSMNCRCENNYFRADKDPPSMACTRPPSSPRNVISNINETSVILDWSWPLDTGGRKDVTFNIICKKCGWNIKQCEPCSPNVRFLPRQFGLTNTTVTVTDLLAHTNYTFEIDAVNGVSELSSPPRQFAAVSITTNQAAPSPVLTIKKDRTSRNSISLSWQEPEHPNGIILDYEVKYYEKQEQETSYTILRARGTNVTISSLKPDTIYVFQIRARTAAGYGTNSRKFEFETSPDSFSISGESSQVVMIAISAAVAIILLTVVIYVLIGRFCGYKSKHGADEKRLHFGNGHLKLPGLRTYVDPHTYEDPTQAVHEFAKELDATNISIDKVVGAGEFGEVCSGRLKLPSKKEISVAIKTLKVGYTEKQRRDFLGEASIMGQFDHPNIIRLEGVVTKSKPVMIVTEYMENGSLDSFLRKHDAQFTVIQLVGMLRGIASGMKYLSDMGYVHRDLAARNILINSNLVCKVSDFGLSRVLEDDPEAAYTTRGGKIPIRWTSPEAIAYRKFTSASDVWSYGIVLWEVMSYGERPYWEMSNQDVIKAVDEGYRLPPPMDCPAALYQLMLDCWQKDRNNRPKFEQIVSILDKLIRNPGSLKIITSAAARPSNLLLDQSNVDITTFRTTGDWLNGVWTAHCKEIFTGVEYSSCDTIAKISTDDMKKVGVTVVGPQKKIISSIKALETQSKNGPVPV

[11] = molecular target: T4, Ephrin type-A receptor 3 (Homo sapiens); conditions: at 10 µM
[12] = molecular target: Ephrin type-A receptor 4 (Homo sapiens) (UniProt P54764); conditions: at 1 µM
[13] = molecular target: Ephrin type-A receptor 4 (Homo sapiens) (UniProt P54764); conditions: at 10 µM
[14] = molecular target: Ephrin type-A receptor 5 (Homo sapiens) (UniProt P54756); conditions: at 1 µM
[15] = molecular target: Ephrin type-A receptor 5 (Homo sapiens) (UniProt P54756); conditions: at 10 µM
[16] = molecular target: Ephrin type-A receptor 7 (Homo sapiens) (UniProt Q15375); conditions: at 1 µM
[17] = molecular target: Ephrin type-A receptor 7 (Homo sapiens) (UniProt Q15375); conditions: at 10 µM
[18] = molecular target: T5, Ephrin type-A receptor 8 (Homo sapiens) (UniProt P29322); conditions: at 1 µM
T5 sequence (whole entry): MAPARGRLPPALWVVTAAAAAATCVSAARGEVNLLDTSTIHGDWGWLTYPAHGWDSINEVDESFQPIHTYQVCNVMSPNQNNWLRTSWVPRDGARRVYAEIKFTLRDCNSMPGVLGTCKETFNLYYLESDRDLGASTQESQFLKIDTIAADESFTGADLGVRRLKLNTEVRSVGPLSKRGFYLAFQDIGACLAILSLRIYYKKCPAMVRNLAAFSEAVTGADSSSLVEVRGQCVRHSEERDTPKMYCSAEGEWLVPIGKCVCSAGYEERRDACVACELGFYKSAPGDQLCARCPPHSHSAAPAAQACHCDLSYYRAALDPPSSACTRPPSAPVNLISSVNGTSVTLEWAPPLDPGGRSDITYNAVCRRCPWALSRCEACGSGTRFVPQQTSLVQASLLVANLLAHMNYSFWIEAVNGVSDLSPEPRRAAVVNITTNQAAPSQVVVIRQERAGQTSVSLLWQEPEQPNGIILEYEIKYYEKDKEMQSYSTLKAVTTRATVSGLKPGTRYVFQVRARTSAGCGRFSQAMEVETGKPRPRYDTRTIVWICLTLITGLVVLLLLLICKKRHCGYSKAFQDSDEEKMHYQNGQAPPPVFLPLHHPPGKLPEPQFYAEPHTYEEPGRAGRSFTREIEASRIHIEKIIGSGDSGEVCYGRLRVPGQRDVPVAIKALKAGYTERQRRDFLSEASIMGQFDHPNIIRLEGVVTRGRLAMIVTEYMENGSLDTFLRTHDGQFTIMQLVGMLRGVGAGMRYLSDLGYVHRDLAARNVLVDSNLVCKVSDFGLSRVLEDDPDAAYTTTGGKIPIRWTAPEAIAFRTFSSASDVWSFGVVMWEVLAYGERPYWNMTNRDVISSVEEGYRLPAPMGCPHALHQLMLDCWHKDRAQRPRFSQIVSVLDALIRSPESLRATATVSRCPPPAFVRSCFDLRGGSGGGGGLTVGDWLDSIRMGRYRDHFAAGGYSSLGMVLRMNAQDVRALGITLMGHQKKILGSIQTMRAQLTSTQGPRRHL

[19] = molecular target: T5, Ephrin type-A receptor 8 (Homo sapiens); conditions: at 10 µM
[20] = molecular target: T6, Ephrin type-B receptor 1 (Homo sapiens) (UniProt P54762); conditions: at 1 µM
T6 sequence (whole entry): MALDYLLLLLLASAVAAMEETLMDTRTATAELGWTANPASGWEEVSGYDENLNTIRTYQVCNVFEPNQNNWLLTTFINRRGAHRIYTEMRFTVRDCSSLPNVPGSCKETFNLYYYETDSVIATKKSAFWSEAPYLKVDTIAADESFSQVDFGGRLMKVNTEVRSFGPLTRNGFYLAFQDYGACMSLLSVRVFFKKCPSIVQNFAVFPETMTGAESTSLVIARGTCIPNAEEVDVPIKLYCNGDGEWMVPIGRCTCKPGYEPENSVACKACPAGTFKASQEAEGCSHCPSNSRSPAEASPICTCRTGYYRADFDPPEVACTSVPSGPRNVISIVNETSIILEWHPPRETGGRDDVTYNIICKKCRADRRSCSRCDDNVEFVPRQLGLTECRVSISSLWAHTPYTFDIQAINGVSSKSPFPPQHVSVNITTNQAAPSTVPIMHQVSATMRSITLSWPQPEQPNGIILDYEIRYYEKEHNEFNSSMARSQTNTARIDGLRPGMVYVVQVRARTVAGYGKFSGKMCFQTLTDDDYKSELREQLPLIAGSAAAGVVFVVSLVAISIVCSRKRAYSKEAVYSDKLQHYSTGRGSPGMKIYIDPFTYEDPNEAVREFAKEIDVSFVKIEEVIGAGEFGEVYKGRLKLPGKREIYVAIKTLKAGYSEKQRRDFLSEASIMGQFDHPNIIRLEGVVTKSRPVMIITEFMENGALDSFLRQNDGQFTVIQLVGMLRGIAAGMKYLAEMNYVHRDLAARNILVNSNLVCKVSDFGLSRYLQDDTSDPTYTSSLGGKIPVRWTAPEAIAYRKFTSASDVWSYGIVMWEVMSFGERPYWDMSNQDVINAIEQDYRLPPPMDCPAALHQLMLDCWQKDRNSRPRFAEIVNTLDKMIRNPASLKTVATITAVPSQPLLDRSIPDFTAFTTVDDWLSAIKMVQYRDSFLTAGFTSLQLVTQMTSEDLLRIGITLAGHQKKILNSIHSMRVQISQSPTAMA

Sequence of Ephrin type-A receptor 4 (Homo sapiens) (P54764 whole entry): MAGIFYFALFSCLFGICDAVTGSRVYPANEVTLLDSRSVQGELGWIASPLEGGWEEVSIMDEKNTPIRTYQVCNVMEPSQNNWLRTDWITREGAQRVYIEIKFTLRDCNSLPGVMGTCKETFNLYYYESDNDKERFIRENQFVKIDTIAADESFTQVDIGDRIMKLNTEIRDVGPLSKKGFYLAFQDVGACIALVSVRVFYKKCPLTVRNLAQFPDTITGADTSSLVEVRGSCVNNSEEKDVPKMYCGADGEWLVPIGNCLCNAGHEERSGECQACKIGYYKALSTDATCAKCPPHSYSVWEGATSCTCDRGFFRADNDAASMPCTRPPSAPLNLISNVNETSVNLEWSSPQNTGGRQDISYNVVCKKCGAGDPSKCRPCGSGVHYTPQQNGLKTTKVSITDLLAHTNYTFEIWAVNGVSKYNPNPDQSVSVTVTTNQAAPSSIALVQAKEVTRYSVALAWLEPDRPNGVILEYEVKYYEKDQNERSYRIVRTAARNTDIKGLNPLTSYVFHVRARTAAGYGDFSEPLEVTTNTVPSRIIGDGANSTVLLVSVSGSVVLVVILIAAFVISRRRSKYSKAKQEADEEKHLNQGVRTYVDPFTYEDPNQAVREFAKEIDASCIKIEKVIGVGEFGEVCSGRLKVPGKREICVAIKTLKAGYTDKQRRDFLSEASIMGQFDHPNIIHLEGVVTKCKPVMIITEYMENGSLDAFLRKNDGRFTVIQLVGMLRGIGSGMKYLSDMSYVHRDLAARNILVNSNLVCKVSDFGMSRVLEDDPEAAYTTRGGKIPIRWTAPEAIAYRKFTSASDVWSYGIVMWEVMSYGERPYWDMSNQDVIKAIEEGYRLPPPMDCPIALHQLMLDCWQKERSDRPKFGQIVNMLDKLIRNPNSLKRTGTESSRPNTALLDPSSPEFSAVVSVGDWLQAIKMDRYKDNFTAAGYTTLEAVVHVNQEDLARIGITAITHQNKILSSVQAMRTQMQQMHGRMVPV
Sequence of Epidermal growth factor receptor (Homo sapiens) (P00533 whole entry): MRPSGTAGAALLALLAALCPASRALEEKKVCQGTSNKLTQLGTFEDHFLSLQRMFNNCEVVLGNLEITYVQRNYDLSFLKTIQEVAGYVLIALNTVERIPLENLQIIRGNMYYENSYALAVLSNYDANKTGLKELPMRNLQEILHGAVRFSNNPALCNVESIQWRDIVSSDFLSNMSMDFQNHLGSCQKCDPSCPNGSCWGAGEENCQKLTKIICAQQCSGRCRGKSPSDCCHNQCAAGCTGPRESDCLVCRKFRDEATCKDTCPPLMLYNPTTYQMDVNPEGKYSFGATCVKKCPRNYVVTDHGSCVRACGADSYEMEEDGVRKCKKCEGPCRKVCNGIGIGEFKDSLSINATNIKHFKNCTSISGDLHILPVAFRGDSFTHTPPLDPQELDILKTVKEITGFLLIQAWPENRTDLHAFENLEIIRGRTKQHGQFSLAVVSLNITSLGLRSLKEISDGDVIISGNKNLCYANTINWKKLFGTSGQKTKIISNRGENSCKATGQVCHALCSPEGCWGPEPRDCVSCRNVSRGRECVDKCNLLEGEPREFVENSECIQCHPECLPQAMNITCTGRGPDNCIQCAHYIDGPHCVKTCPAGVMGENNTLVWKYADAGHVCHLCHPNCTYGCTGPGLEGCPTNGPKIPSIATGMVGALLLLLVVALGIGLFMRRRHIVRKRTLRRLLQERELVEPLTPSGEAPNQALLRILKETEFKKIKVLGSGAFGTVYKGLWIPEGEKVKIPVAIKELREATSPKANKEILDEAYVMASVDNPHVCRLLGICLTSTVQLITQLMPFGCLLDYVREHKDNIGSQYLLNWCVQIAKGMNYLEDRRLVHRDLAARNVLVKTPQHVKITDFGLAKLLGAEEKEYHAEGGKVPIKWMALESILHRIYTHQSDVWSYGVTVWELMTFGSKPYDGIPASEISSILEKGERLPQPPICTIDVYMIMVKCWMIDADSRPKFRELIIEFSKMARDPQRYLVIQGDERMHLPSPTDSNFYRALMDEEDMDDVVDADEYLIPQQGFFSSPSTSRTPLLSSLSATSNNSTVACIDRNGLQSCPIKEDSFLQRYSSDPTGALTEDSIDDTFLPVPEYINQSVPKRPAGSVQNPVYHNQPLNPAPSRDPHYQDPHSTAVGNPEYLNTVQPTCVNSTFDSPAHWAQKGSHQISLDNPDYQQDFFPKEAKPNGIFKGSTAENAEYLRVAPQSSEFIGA
Sequence of Ephrin type-A receptor 2 (Homo sapiens) (P29317 whole entry): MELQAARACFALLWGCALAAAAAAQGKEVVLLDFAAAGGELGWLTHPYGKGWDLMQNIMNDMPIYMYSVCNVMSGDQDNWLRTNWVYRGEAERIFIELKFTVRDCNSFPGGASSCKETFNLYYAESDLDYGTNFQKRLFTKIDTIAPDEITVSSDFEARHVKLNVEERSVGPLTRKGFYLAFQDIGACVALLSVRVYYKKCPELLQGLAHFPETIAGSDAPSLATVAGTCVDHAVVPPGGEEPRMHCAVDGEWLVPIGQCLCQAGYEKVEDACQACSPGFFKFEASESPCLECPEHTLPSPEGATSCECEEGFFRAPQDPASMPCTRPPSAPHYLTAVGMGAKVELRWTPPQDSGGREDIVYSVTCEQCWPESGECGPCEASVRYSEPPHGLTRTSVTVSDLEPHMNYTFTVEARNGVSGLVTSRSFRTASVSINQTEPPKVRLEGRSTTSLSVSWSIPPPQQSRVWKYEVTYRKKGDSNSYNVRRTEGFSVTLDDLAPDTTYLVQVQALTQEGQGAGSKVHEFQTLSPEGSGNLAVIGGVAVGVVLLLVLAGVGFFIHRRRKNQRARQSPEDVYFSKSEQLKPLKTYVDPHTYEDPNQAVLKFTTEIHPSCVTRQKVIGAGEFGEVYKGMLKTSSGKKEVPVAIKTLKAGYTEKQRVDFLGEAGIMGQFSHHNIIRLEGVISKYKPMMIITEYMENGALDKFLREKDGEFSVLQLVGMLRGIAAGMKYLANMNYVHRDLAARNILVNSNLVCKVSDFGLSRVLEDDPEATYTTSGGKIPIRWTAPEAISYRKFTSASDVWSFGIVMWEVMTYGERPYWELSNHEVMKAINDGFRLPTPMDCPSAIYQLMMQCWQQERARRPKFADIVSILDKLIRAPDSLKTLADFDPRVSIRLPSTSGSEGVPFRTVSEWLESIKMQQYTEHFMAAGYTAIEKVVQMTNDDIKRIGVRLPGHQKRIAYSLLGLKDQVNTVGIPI
Sequence of Ephrin type-A receptor 7 (Homo sapiens) (Q15375 28-998 limits assumed): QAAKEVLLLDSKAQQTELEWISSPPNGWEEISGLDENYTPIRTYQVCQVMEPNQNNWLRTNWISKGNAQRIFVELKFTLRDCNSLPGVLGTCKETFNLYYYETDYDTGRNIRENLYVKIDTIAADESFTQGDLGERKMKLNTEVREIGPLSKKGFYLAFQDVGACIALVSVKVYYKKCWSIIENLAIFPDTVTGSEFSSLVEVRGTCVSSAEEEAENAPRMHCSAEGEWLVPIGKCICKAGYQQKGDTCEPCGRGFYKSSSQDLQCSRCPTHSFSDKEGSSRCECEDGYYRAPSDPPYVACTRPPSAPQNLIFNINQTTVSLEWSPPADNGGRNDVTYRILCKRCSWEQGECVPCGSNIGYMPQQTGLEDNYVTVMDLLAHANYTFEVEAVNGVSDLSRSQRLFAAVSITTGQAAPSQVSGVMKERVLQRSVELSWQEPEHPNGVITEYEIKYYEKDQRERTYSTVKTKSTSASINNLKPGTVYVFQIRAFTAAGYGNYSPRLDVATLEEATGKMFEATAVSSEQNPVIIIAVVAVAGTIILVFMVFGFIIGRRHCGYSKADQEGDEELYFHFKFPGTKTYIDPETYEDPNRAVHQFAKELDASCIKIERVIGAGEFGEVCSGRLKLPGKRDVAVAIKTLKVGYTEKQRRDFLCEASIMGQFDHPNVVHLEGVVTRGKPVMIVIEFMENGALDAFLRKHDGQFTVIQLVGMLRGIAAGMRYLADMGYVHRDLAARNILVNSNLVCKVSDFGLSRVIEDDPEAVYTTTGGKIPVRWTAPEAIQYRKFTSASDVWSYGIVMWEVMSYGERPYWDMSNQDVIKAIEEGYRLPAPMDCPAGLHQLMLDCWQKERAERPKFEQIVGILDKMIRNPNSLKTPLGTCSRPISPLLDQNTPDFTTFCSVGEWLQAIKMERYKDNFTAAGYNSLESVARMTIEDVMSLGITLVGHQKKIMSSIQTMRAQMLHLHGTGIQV

Row | Compound | residual activity [1] | residual activity [2] | residual activity [3] | residual activity [4] | residual activity [5] | residual activity [6] | residual activity [7] | residual activity [8] | residual activity [9] | residual activity [10] | residual activity [11] | residual activity [12] | residual activity [13] | residual activity [14] | residual activity [15] | residual activity [16] | residual activity [17] | residual activity [18] | residual activity [19] | residual activity [20]
1 | NC(=O)c1ccc2[nH]c(-c3ccc(Oc4ccc(Cl)cc4)cc3)nc2c1 | 42% | 87% | 53% | 111% | 115% | 96% | 85% | 100% | 116% | 100% | 111% | 112% | 104% | 114% | 103% | 94% | 81% | 94% | 96% | 95%
2 | COc1cc2ncnc(Nc3ccc(Oc4ccccc4)cc3)c2cc1OC | 124% | 99% | 95% | -1% | -2% | 98% | 81% | 95% | 116% | 98% | 106% | 107% | 103% | 130% | 89% | 102% | 84% | 91% | 65% | 110%
3 | CN(C)c1ccc(/C=C2\C(=O)Nc3ccccc32)cc1 | 6% | 98% | 98% | – | – | 100% | 102% | 123% | 107% | 99% | 100% | 115% | 109% | 108% | 112% | 104% | 89% | 102% | 98% | 100%
